# Only a sample is shown.
# aSyn 5UTR act – Activators via SNCA 5'UTR binding, MLPCN; alpha-synuclein 5'UTR reporter, activators screen; actives 7.1% (n = 300,000); activity score, % (tested at 7.5 µM), hits read low; in the data active = activity score below about -60%
# Starred values were filed as active, the others as inactive.
SMILES,aSyn 5UTR act
CC(=O)Nc1ccc(C2CC(c3ccc(Cl)cc3)=NN2c2ccccc2)cc1 (stereo unspecified),-79*
O=C(/C=C/c1ccccc1)c1ccc2c3c(cccc13)CC2,-87*
C(=N\Nc1nc2ccccc2[nH]1)/c1ccc2c(c1)OCO2,-222*
CN(C)c1ccc(/C=N/Nc2cccc(C(=O)O)c2)cc1,77
CC(=O)Nc1cccc(-c2cn3ccc(C)cc3n2)c1,-107*
c1ccc2c(c1)oc1c(Nc3ccc(CN4CCOCC4)cc3)ncnc12,-102*
CC1(C)CC(=O)c2sc(NS(=O)(=O)Cc3ccccc3)nc2C1,-63*
COc1ccc(-n2nc(C(=O)NCC(=O)N3CCN(c4ccccc4F)CC3)c3ccccc3c2=O)cc1,-120*
COC(=O)c1ccccc1NC(=O)CC(=O)Nc1ccccc1C(=O)OC,-64*
CCC1CCc2c(sc(NC(=O)c3cnccn3)c2C(N)=O)C1 (stereo unspecified),-86*
COc1ccc(Nc2nc(C)cc(C)n2)cc1Cl,-114*
CCN(C(=O)COC(=O)c1cc(-c2ccc3cc(OC)ccc3c2)nc2ccccc12)C1CCS(=O)(=O)C1 (stereo unspecified),67
COc1cc2c(c(OC)c1OC)-c1ccc(N(C)CC(OC)OC)c(=O)cc1[C@@H](NC(C)=O)CC2,84
Cc1cc(N2CCCCC2)nc(SCC(=O)c2ccccc2)n1,-119*
COc1ccc(/C=N/Nc2ncc(Br)cn2)c(OC)c1,-139*
O=C(Nc1cccc([N+](=O)[O-])c1)Nc1ccc2c(c1)CCC2,-105*
COc1ccccc1Oc1ncnc2c1cnn2-c1ccccc1,-115*
COC(=O)c1ccc(NC(=O)c2ccc3c(c2)OCO3)cc1,-144*
CCCCCn1cnc2c(sc3nc4c(cc32)CSC(C)(C)C4)c1=O,-130*
Cc1ccc(-c2csc(NC(=O)CSc3nc(C)cc(=O)[nH]3)n2)cc1,-115*
CCn1c(C)nc2cc(C(=O)N/N=C/c3ccccc3C)ccc21,-142*
c1ccc(-c2nnc(-c3ccccn3)nn2)nc1,-122*
Brc1ccc(-c2nc(N/N=C/c3cccnc3)c3ccccc3n2)cc1,-92*
COc1ccc(/C(C)=N/Nc2nncc3ccccc23)cc1,-113*
CC(=O)c1cnc2nc(SCc3ccccc3C)nn2c1C,-75*
SMILES,aSyn 5UTR act
Cc1cccc(OCCCn2c(CO)nc3ccccc32)c1,-84*
Clc1ccc(-c2nnn(Cc3nc4ccccc4s3)n2)cc1,-138*
Cc1ccc(C(=O)N2C(=O)C(c3ccccc3)Oc3ccccc32)cc1 (stereo unspecified),93
CC(C)c1ccc(NC(=O)c2cccc(Br)c2)cc1,-174*
CC1(C)CC(=O)c2ccc(OCc3ccc([N+](=O)[O-])cc3)cc2O1,-151*
Cn1cnnc1SCC(=O)c1ccc2c(c1)CCCC2,-71*
O=C(/C=C/c1ccccc1)Nc1ccc(CN2CCOCC2)cc1,-88*
CN1CCc2c(sc(NC(=O)c3ccc4ccccc4c3)c2C(N)=O)C1,-108*
Cc1cccc(-n2ncc3c(N(CCO)CCO)ncnc32)c1,-106*
Cc1cc(-n2c(C)cc(C(=O)CCl)c2C)no1,119
O=C(Nc1nccc(-c2cccs2)n1)c1cccs1,-92*
C=CCOc1c(Cl)cc(CNc2ccc(C)c(Cl)c2)cc1OC,85
C/C(N)=C(/C#N)C(=O)CSc1ccccc1F,-115*
O=C(Nc1ccc2c(c1)ncn2-c1ccccc1)c1ccco1,-131*
Cc1ccc(OCCCSc2ncccn2)cc1C,-104*
O=C(NCC1CCCO1)c1ccc(-c2ccccc2Cl)o1 (stereo unspecified),-115*
O=C(Nc1ccc(F)c(Cl)c1)c1ccc2c(=O)n3c(nc2c1)CCCCC3,-166*
N=C1C(c2nc3ccccc3s2)=C(O)CN1c1ccccc1,-120*
COc1cccc(C(=O)COc2ccc3c(C)cc(=O)oc3c2)c1,-106*
CCOc1ccc(/C=N/NC(=O)c2cc3c(OC)cc(OC)c(OC)c3[nH]2)cc1,-78*
Cc1ccc(CCNC(=O)NC(C)(C)C)cc1,-94*
Cc1cc(NC(=O)C2CC2)ncc1NC(=O)c1ccccn1,-93*
O=C(N/N=C/c1ccccn1)c1ccc(N/N=C/c2ccccn2)cc1,-132*
COc1ccc2nc(-n3c(O)c(C4=c5ccccc5=NC4=O)[nH]c3=S)sc2c1,-74*
Cc1ccc(Nc2nc3c(c(=O)[nH]2)CCCC3)cc1,-143*
SMILES,aSyn 5UTR act
COc1ccc2[nH]cc(C(=O)CN3CCC(C)CC3)c2c1,-177*
CC(C)Oc1ccc(C2c3c(oc4ccccc4c3=O)C(=O)N2CCCN2CCOCC2)cc1 (stereo unspecified),-76*
Cc1cc(C)c2c3c(sc2n1)C(c1cccc(F)c1)C(C#N)=C(N)O3 (stereo unspecified),-76*
COc1ccc(C(=O)NCc2cc3ccccc3n2C)cc1,-92*
CC(/C=N/NC(=O)CSc1ccccn1)=C\c1ccc(C(C)C)cc1,-254*
c1ccc2oc(C3=NNC(=NC4CC4)SC3)cc2c1,-135*
CCCc1cc(=O)n2c(nc3ccccc32)[nH]1,-66*

# Screening data (PubChem BioAssay)
